Most compounds without a hit are left out; they make up all but 2.3% or so of the library.
CHRM1 PAM: human CHRM1 positive allosteric modulation | CHO-K1 hM1, Fluo-8 calcium fluorescence, ACh EC20; 0% = ACh EC20, 100% = maximal ACh | activation, % at 3 µM | 0.088% of 360,000 active; in the data active = activation above about 19%, passing the limit was not always enough
Target sequence (P11229 whole entry, looked up): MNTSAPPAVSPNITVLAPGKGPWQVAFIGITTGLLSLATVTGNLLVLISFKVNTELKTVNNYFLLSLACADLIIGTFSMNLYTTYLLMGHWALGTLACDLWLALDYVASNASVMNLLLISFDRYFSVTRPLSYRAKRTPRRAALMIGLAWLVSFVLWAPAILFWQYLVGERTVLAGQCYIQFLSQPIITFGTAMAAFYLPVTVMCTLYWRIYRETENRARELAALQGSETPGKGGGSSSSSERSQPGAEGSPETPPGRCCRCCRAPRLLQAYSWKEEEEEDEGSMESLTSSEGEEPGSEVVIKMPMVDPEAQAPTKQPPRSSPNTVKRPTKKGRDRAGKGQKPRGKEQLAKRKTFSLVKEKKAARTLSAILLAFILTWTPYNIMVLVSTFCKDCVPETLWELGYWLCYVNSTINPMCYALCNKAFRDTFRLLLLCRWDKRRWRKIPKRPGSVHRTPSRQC
M1 PAM parental: nonselective activator or artifact in parental CHO-K1 calcium assay; AID 602247; 0.02% of 360,000 active; ATP EC20, Fluo-8 calcium fluorescence; 0% at ATP EC20, 100% at ATP max; activation, % at 3 µM;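 active = activation above the run cutoff, the mean activation of all test compounds plus 3 SD, cut at about 40% in these data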;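 also: peak over basal fluorescence ratio in a 140 s read after ATP addition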
CHRM1 antagonist: human CHRM1 antagonism | P11229 | CHO-K1 hM1, Fluo-8 calcium fluorescence, ACh EC80 antagonist | inhibition, % at 3 µM | 1.3% of 360,000 active | AID 588852;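 active = percent inhibition above its own plate's cutoff, namely the mean of that plate's compound wells plus 3 SD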;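 also: peak over basal fluorescence ratio during 140 s after agonist addition; 0% = ACh EC80 plus DMSO and 100% = DMSO alone without agonist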
CHO-K1 Ca antag: M1 antagonist counterscreen hit in parental CHO-K1 cells; ATP-induced calcium, Fluo-8 fluorescence; inhibition, % at 3 µM; 0.6% of 360,000 active; AID 602250;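 active = inhibition above a per-plate cutoff, the plate's mean sample inhibition plus 3 SD, cut at about 24% in these data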;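 also: 0% = DMSO plus EC80 ATP and 100% = DMSO alone without ATP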
M1 ag parental: counter-screen for M1 agonists: effect in parental CHO-K1 cells. activation, % at 3 µM. 0.48% of 360,000 active. Fluo-8 calcium fluorescence; scaled to maximal ATP response, vehicle zero; in the data active = activation above about 15%;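 also: untransfected CHO-K1 host cells lacking M1 receptor as counterscreen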
CHRM1 agonist: human M1 muscarinic receptor agonism. activation, % at 3 µM. 0.33% of 360,000 active. AID 588814. P11229. CHO-K1 hM1, Fluo-8 calcium fluorescence, agonist mode; 0% DMSO, 100% acetylcholine EC100;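 active = activation above the run's mean compound activation plus 3 SD, cut at about 16% in these data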;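 also: peak over basal fluorescence ratio within a 140 s kinetic read after compound addition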
Numbers without * were called inactive; ! = not active in a repeat.

SMILES	CHRM1 PAM	M1 PAM parental	CHRM1 antagonist	CHO-K1 Ca antag	M1 ag parental	CHRM1 agonist
COc1ccc(C(=O)/C=C/c2ccccc2)c(OC)c1	2	13	-4	-2	0	-3
COc1cccc(CNC(=O)Cc2ccc(S(=O)(=O)N3CCOCC3)s2)c1	8	-11	-18	4	0	-1
COC(=O)c1ccc(/C=N\NC(=O)CC(=O)NCCc2ccccc2)cc1	7	2	-2	15	17*	-7
CC(C)C[C@H]1CNC(=S)N1C[C@H]1CCCN1C[C@H](Cc1ccc(O)cc1)N1C[C@H](CC(C)C)N(CCc2ccccc2)C1=S	-11	-2	23	-3	-1	-8
CC(=O)Nc1ccc(Sc2ncccc2C(=O)Nc2ccc(OC(F)(F)F)cc2)cn1	-20	-10	64*	59*	53*	66*
O=C(NCc1nc(-c2ccc(C(F)(F)F)cc2)no1)Nc1ccc(F)cc1F	-3	4	-10	-3	2	0
Cn1c(=O)c2[nH]c(Cc3cccc(O)c3)nc2n(C)c1=O	5	12	-16	-11	0	-4
COc1ccc(N(CC(=O)NCC2CCCO2)C(=O)CCC(=O)Nc2cc(C)on2)cc1OC (stereo unspecified)	10	-10	-20	-6	0	-2
CCc1nc2c(OCCOc3ccccc3)cccn2c1N(C)C(=O)c1ccc(C)cc1	-32	-10	44*	-1	0	-9
CC1CC(C)(C)CC2(C1)NC(=O)N(CC(=O)N1CCN(S(=O)(=O)c3cccc(Cl)c3Cl)CC1)C2=O (stereo unspecified)	-20	-15	45*	12	0	-6
N#C/C(=C(/O)CN1CCOCC1)c1nc(-c2ccccc2)cs1	2	1	-7	-20	0	0
COc1ccc2c(c1)CCN(C(=O)CCl)C2C1C(=O)CCCC1=O (stereo unspecified)	-18	-12	13	13	0	25*
COc1ccc2c(C)cc(SCC(=O)Nc3cccnc3Cl)nc2c1	7	9	-11	5	0	-7
CCOC(=O)C1CCCN(C(=O)CNC(=O)c2nn(-c3ccc(OC)c(Cl)c3)c(=O)c3ccccc23)C1 (stereo unspecified)	-14	2	22	0	5	18*
COC(=O)[C@]1(C)N[C@H](CN(C)C(=O)c2ccc(C)cc2)[C@@H]2C(=O)N(C)C(=O)[C@@H]21	20	-9	-8	1	0	4
CCOC(=O)C1CCCN(C(=S)Nc2cc(C)cc(C)c2)C1 (stereo unspecified)	-14	-4	68*	11	0	63*
CCN=C1SC(C(=O)Nc2cccc(Br)c2)CC(=O)N1CC (stereo unspecified)	-15	-1	30*	16	8	-3
Cc1ccc(C)c(NC(=O)C(c2ccccc2)N2CCN(CC(=O)N3CCOCC3)CC2)c1 (stereo unspecified)	7	21	-5	-14	2	-1
CC(C)(C)NC(=O)COC(=O)c1ccc(Cl)cc1O	4	14	-5	-10	2	-2
CC1OC(CC(=O)O)CC2=C1C(=O)c1c(O)cccc1C2=O (stereo unspecified)	3	21	46*	20	10	15
O=C1CCC/C(=N\NC(=O)c2ccc(CSc3cccc4cccnc34)cc2)C1	11	20	-14	-12	0	20*
CCn1c(=O)cc(SCC(=O)Nc2cccnc2)c2ccccc21	-10	-9	15	25*	1	-2
CN(CC(=O)Nc1cccc(F)c1)C(=O)Cc1n[nH]c(=O)c2ccccc12	-15	13	41*	-3	0	-3
COc1cccc(C2SCC(=O)N2c2ccc(C)cc2)c1OC (stereo unspecified)	-27	16	58*	-8	0	-11
CC(=O)c1ccc(N(CC(=O)NCCc2ccccc2)C(=O)c2csnn2)cc1	-1	-21	-3	1	1	-3
CCC1(c2ccc(F)cc2)NC(=O)N(CC(=O)Nc2ccccc2C)C1=O (stereo unspecified)	-3	26	11	-12	16*	12
O=C(CN1CCCCC1)N1N=C(c2cccs2)CC1c1cccs1 (stereo unspecified)	-26	17	97*	-2	0	-9
CCOC(=O)c1cnc(Cc2ccccc2)[nH]c1=O	-9	-8	25*	-14	1	-10

Compound activity deposited in PubChem BioAssay by The Scripps Research Institute Molecular Screening Center.
